Experimental data from PubChem BioAssay AID686979 (National Center for Advancing Translational Sciences (NCATS), 2013).
About 50,000 (12%) of roughly 420,000 compounds were called active. Not shown: some 26% with an inconclusive outcome. Calls follow the shape of the dose curve; as a rule, active = well fitted inhibition curve with a large enough effect; inconclusive = small, poorly fitted or top-dose-only effect; inactive = flat fitted curve, though single readings scatter. The list comes from a sample in which actives are over-represented; it also holds similar structures and randomly drawn compounds.

Experiment: qHTS for Inhibitors of human tyrosyl-DNA phosphodiesterase 1 (TDP1): qHTS in cells in presence of CPT; also: nearly all actives have a fitted effect of over 55% in size
Conditions: chicken DT40 Tdp1-/-;hTDP1 cells + 20 nM CPT, ATP luminescence, 48 h; series mostly up to 46.2 µM; activity change, negative = growth inhibition: at the top concentration
Outline: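 Cell growth measured by CellTiter-Glo luminescence after a minimum 48 h, 37 C compound exposure with 20 nM CPT in Tdp1-knockout DT40 cells stably expressing hTDP1, seeded 400/well; qHTS titration format.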
% is scaled to controls: 0 for no effect and ±100 for the full control effect; potency is read from the fitted curve at half-maximal effect.

Compound | activity change, negative = growth inhibition | Potency
CN(CC(=O)NCCN1CCOCC1)S(=O)(=O)c1ccc(F)cc1 | -5.45% (inactive) | 
CCOC(=O)c1c(S(=O)(=O)N2CCCC(C(=O)NCc3ccc(F)cc3)C2)c(C)n(CC)c1C (stereo not given) | -14.2% (inactive) | 
Cc1ccc(CNC(=O)COC(=O)C2CCC2)cc1 | -1.47% (inactive) | 
COc1ccc(CN(C)C(=O)Cc2ccsc2)c(OC)c1OC | 4.57% (inactive) | 
CCOc1cnc(-c2c(-c3ccccc3Cl)noc2C)o1 | 8.07% (inactive) | 
O=C(NNC(=O)c1ccc(-c2ccccc2)cc1)Nc1ccccc1 | -6.03% (inactive) | 
CCc1ccccc1NC(=O)CN(C)C(=O)c1cc(C2CC2)nn1-c1ccccc1 | -25.9% (inactive) | 
CC(=O)c1c(C)[nH]c(C(=O)OCC(=O)NCCC(C)C)c1C | -19.5% (inactive) | 
CCCNC(=O)c1cc(C2CCCCN2C(=O)OC)on1 (stereo not given) | -14.1% (inactive) | 
CC(C)=C(NC(=O)c1ccco1)C(=O)NCCc1nc2ccccc2[nH]1 | 14% (inactive) | 
Cn1c(N2CCOCC2)c(C=O)c2ccccc21 | -11.8% (inactive) | 
CNC(=O)CN1C(=O)c2cccnc2Sc2ccccc21 | -3.74% (inactive) | 
Cc1cc(C)n(-c2ccc(NC(=O)C3CCCCN3C(=O)c3cccs3)cc2)n1 (stereo not given) | -10.8% (inactive) | 
COc1cc(/C=N/Nc2nn3cnnc3c3ccccc23)cc(OC)c1OC |  | 10.3 µM (active)
Cc1c(C(=O)NCCCc2ccccc2)cccc1[N+](=O)[O-] | 9.3% (inactive) | 
O=C(c1cccc(Br)c1)N1CCN(Cc2cc(=O)n3nc(-c4ccccc4)sc3n2)CC1 | -1.68% (inactive) | 
CNS(=O)(=O)c1cccc(C(=O)OCC(=O)N2c3ccccc3NC(=O)C2(C)C)c1 | -1.39% (inactive) | 
COc1cc(C=NC2CCCCC2)ccc1O | 4.14% (inactive) | 
O=C(NCc1ccccn1)c1cc(Br)ccc1Cl | -2.09% (inactive) | 
Cc1ccc(C)c(NC(=O)Cn2ccn(-c3ccc(F)cc3)c(=O)c2=O)c1 | 8.32% (inactive) | 
O=C(Nc1ccc(F)cc1)C(=O)c1cn(CC(=O)N2CCOCC2)c2ccccc12 | 0.0894% (inactive) | 
O=c1c2ccccc2nnn1CSc1nnnn1-c1ccccc1 | -19.1% (inactive) | 
O=C(CN1CCN(c2ccc(Cl)cc2)CC1)N1CCCC1 | -27.3% (inactive) | 
Cc1nnc(SCc2nc3ccccc3nc2C)s1 | -1.33% (inactive) | 
Cc1ccc(CNC(=O)COc2ccc3c(c2)CCC3)cc1 | -13.1% (inactive) | 

Compound | activity change, negative = growth inhibition | Potency
CCN1C[C@@H]2[C@@H]3C(=O)N(C)C(=O)[C@@H]3[C@](C)(C1=O)N2C(=O)c1ccccc1 | -2.52% (inactive) | 
COc1cccc(Nc2nc3ccccc3c3nncn23)c1 |  | 16.4 µM (active)
CC(C)c1ccc(C(=O)OC2CCOC2=O)cc1 (stereo not given) | -0.715% (inactive) | 
C=CCNC(=S)N/N=C/c1ccc(OCc2ccccc2)cc1 | -6.93% (inactive) | 
O=C(Nc1c(Br)cc2c(c1Br)Cc1ccccc1-2)C(F)(F)F | -14% (inactive) | 
S=c1[nH]nc(-c2ccccc2)n1/N=C/c1c[nH]c2ccccc12 | -3.77% (inactive) | 
CCCNC(=O)C1CCC(Cn2c(=O)c3sccc3n(Cc3ccccc3F)c2=O)CC1 (stereo not given) |  | 14.6 µM (active)
N/C(Cc1ccc([N+](=O)[O-])cc1)=N\OC(=O)C1CCCCC1 | -20.7% (inactive) | 
O=C(COc1ccc(Cl)cc1)NCCC1=CCCCC1 | -14.4% (inactive) | 
COc1ccc2nc(Nc3nc(-c4ccncc4)cs3)sc2c1 | -20% (inactive) | 
COc1cccc(-c2cc(C(=O)N/N=C/c3ccc(OC)c(COC(C)=O)c3)c3ccccc3n2)c1 |  | 8.2 µM (active)
O=S(=O)(c1ccccc1)c1nc(-c2ccccc2F)oc1NCc1cccnc1 | -2.08% (inactive) | 
CC(=O)Oc1cc2c(C(=O)NCCN3CCOCC3)c(C)oc2c2ccccc12 |  | 18.4 µM (active)
COc1ccc(C)cc1-n1nnnc1SCc1nc2ccccc2c(=O)[nH]1 |  | 13 µM (active)
COc1cc2c(cc1OC)CN(C(=O)c1ccc(S(=O)(=O)N3CCCCCC3)cc1)CC2 |  | 20.6 µM (active)
Cn1c(CC2Sc3ccccc3NC2=O)nnc1SCC(=O)c1ccc(Cl)cc1 (stereo not given) | -7.86% (inactive) | 
CCOc1cccc(OCCCOc2cccc3cccnc23)c1 | -20.9% (inactive) | 
CCCCc1nc(NCc2ccccc2)c(C#N)c2c1CCCC2 | -4.51% (inactive) | 
O=C(NNC(=S)NCCCN1CCOCC1)c1ccncc1 | 3.15% (inactive) | 
Cc1ccc(S(=O)(=O)NCCSc2ccccc2)cc1[N+](=O)[O-] | -12.8% (inactive) | 
CC1(c2ccccc2)NC(=O)N(CC(=O)N2CC(=O)Nc3ccccc32)C1=O (stereo not given) | 30.7% (inactive) | 
O=c1[nH]c(=O)n(Cc2ccco2)c2c1C(C(F)(F)F)(C(F)(F)F)N=C(c1ccco1)N2 | -13.4% (inactive) | 
CCCCOc1ccc(CON(C(C)=O)C(C)=O)cc1Cl | -14.4% (inactive) | 
O=C(O)C1CCN1C1CCCCC1 (stereo not given) | 1.27% (inactive) | 
O=C(NN1C(=O)C2CCCCC2C1=O)c1ccco1 (stereo not given) | 4.06% (inactive) | 

Compound | activity change, negative = growth inhibition | Potency
CC(=O)NCC(=O)N1CCCC(C(=O)c2ccc3c4c(cccc24)CC3)C1 (stereo not given) | -25.7% (inactive) | 
CCOc1ccc(Cn2nnc(C(=O)NCc3ccccc3)c2N)cc1 | 25% (inactive) | 
CC(=O)c1ccc(N2Cc3ccccc3C2)cc1 | 11.7% (inactive) | 
COc1cccc(-c2cccc(NC(=O)C3CCN(C4CCC4)CC3)c2)c1 | 0.465% (inactive) | 
CC1(C)C[C@H]2C3=CCC4[C@@]5(C)CC[C@H](O)[C@](C)(CO)C5CC[C@@]4(C)[C@]3(C)C[C@@H](O)[C@@]2(CO)[C@@H](O)[C@@H]1O (stereo not given in full) | -6.68% (inactive) | 
Cn1cnc2c1c(=O)n(Cc1ccccc1C#N)c(=O)n2C | -5.65% (inactive) | 
CCc1ccc2c(c1)NC(=O)C2(C)Cc1ccc(OC(F)(F)F)cc1 (stereo not given) |  | 20.6 µM (active)
CCn1ncc(CNC(=O)C2(C)CC2(Br)Br)c1C (stereo not given) | 0.642% (inactive) | 
Cc1nc2ccc(C(=O)N3CCN(c4ccccc4)CC3)cc2s1 | -6.74% (inactive) | 
O=C(Nc1ccccc1N1CCOCC1)c1ccncc1 | -1.96% (inactive) | 
COc1cccc(C(=O)N2CCC(n3nccc3NC(=O)C3CCOC3)CC2)c1 (stereo not given) | 5.06% (inactive) | 
C/C(=N\NC(=S)NC(C)C)c1ccc(C(C)(C)C)cc1 |  | 23.1 µM (active)
CCC(=O)N1CCc2cc(S(=O)(=O)CCC(=O)N3CCN(c4ccccc4F)CC3)ccc21 | -15.1% (inactive) | 
CN(Cc1ccccc1)c1ncnc2onc(-c3ccc(F)cc3)c12 |  | 23.1 µM (active)
CN(C(=O)C1CCN(c2ncnc3c2nc2n3CCCCC2)CC1)C1CCCCC1 |  | 20.6 µM (active)
Cc1ccc(S(=O)(=O)n2oc(=O)c(C3CCCCC3)c2N)cc1 | 0.443% (inactive) | 
Cc1nn2c(=O)cc(COC(=O)CNC(=O)c3ccc(F)cc3)nc2s1 | -0.0721% (inactive) | 
CCOc1ccc(CNC(=O)c2ccc3nc(CC)c(CC)nc3c2)cc1OC | -29.6% (inactive) | 
CNC(=O)C1CCN(S(=O)(=O)c2c(C)noc2/C=C/c2cccc(C)c2)CC1 | -10.1% (inactive) | 
CC(OC(=O)CNC(=O)c1ccco1)C(=O)Nc1ccc(Cl)cn1 (stereo not given) | 3.92% (inactive) | 
Cc1ccc2nc(C)cc(N/N=C/c3ccc(F)cc3)c2c1 | -0.865% (inactive) | 
CCCNC(=O)C1(C)CCN(Cc2csc(-c3ccc(Cl)cc3)n2)C1 (stereo not given) |  | 23.1 µM (active)
COc1ccc(OCCCn2c(C)nc3cc(C)c(C)cc32)cc1 |  | 11.6 µM (active)
Cc1cc(=O)oc(C)c1C(=O)NCc1ccc(F)cc1 | -11% (inactive) | 
N#CCCN(C(=O)COC(=O)C1CCN(c2ccc(C(F)(F)F)cn2)CC1)c1ccc(F)cc1 | -17.8% (inactive) | 

Compound | activity change, negative = growth inhibition | Potency
COc1cc(OC)c(N2CC(C(=O)Nc3cc(Cl)ccc3N3CCOCC3)CC2=O)cc1Cl (stereo not given) |  | 3.66 µM (active)
O=C(c1cc2ccccc2s1)N1CCN(c2ccccn2)CC1 | -10.5% (inactive) | 
COC(=O)[C@H]1C[C@H](OC(=O)NCc2ccccc2)[C@@]2(O)CN(S(=O)(=O)c3ccc(C)cc3)CC2[C@H]1C(=O)OC (stereo not given in full) | -28.5% (inactive) | 
C/C(=N\NC(=O)c1ccccc1C)c1ccc(N2CCOCC2)cc1 | -5.61% (inactive) | 
O=C(NC1CCCCC1)c1cc(C2CC2)on1 | 8.81% (inactive) | 
Cc1ccc(CN2C(=O)CCC2C(=O)NCCCN2CCCCC2C)cc1 (stereo not given) | -1.28% (inactive) | 
CCOC(=O)c1c(CN(C)C)n(-c2ccccc2)c2cc(Br)c(O)cc12 | -18.9% (inactive) | 
O=C1c2ccccc2S(=O)(=O)c2cc(N3CCN(c4ccccn4)CC3)ccc21 | -14.1% (inactive) | 
COc1ccc(N2CCN(C(=O)CCNC(=O)c3ccc(Br)cc3)CC2)cc1 | -25% (inactive) | 
O=C(N/N=C/c1ccco1)c1csc2c1CCCC2 | -2.91% (inactive) | 
CS(=O)(=O)Nc1cccc(C2=NN(S(=O)(=O)c3ccccc3)C(c3cccs3)C2)c1 (stereo not given) | -5.61% (inactive) | 
Cc1ccc(NC(=O)CN(C)C(=O)Cn2nnc(-c3ccccc3)n2)cc1 | 12.9% (inactive) | 
c1ccc2c(CSCc3nc4ccccc4[nH]3)cccc2c1 |  | 16.4 µM (active)
CC(C)(C)N(Cc1ccccc1)C(=O)c1ccncc1 | -16.6% (inactive) | 
Cc1ccn(CC(=O)N2N=C(C(F)F)CC2(O)C(F)F)n1 (stereo not given) | -25.3% (inactive) | 
Cc1nc(C(F)(F)F)ccc1C(=O)N1CCC1(C)C(=O)NS(=O)(=O)c1ccccc1Cl (stereo not given) | -5.55% (inactive) | 
Cc1ccccc1NC(=O)c1cc(S(=O)(=O)Nc2cccc(C(=O)O)c2)ccc1Cl | -2.45% (inactive) | 
CCN(CC)S(=O)(=O)c1ccc(N2CCOCC2)c(NC(=O)C2COc3ccccc3O2)c1 (stereo not given) |  | 18.4 µM (active)
COc1ccccc1C(=O)NC(=O)COC(=O)C1CC1 | -14.2% (inactive) | 
O=C(c1cccnc1)N(Cc1ccccc1)C(=O)c1cccnc1 | -2.33% (inactive) | 
COc1ccc(CC(=O)Nc2nnc3n2CCS3)cc1OC | -12.5% (inactive) | 
OCCNc1ncnc2oc(-c3ccco3)c(-c3ccco3)c12 |  | 12.6 µM (active)
CC(NC(=O)Cn1cc(C(F)(F)F)cc(Cl)c1=O)c1ccccc1 (stereo not given) | 17.6% (inactive) | 
Cc1ccnc(-n2sc3ccccc3c2=O)n1 |  | 7.31 µM (active)
CC[C@@H]1CC2=C(C(=O)OC(C)(C)O2)[C@@H](CC)O1 | -8.36% (inactive) | 
